FMDV inh: High Throughput Screening for Foot and Mouth Disease Virus Antivirals; Potency, µM (top dose mostly 57.9 µM), hits mostly inhibitors; hit rate 1.2% among 410,000; AID 1159524, 2015; FMDV antiviral cell-based qHTS; calls by dose curve; tested in HEK293T cells; also: read-out not given here; nearly all actives have a fitted effect of over 45% in size
Sm TGR inh: qHTS Assay for the Inhibitors of Schistosoma Mansoni Peroxiredoxins; Schistosoma mansoni thioredoxin glutathione reductase (TGR), Q962Y6; purified TGR, DTNB reduction, TNB absorbance 405 nm; Potency, µM (doses to about 114 µM), usual class: inhibitors; hit rate 3% among 360,000; AID 485364, 2010; also: nearly all actives have a fitted effect of over 60% in size
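First, TGR (20 nM dispensed) and NADPH were mixed with compound. Second, a 15 min room-temperature incubation followed. Third, further NADPH and then DTNB were added to start the reaction. Finally, TNB absorbance was monitored kinetically.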
MARV entry inh: qHTS for inhibitors of binding or entry into cells for Marburg Virus | hit rate 1.8% among 300,000 | Marburg virus pseudotyped entry inhibition, cell reporter | Potency, µM (doses to about 37.8 µM), actives largely listed as inhibitors | AID 540276, 2011; calls by dose curve; tested in HEK293 cells
Lassa entry inh: qHTS for Inhibitors of binding or entry into cells for Lassa Virus. hit rate 1.2% among 300,000. Potency, µM (titrated, usually from 37.9 µM), hits mostly inhibitors. AID 540256, 2011. Lassa virus pseudotype entry inhibition, cell reporter; calls by dose curve; tested in HEK293 cells; also: nearly all actives have a fitted effect of over 50% in size
HCV inh: qHTS Assay for Inhibitors of Hepatitis C Virus (HCV); Huh7.5.1 HCVcc-Cre infection, luciferase reporter, 44 h; Potency, µM (top dose mostly 41.8 µM), usual class: inhibitors; hit rate 3.4% among 340,000
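Luciferase read-out (15 sec integration) after a 15 min room-temperature substrate step quantifies HCVcc-Cre infection. Cells, 1,000 per well, had compound added 4 h post-plating, then virus at ~0.5 moi, and were cultured 44 h.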
RE007 growth inh: qHTS Assay for Inhibitors of the HIV-1 protein Vpr; S. pombe RE007 Vpr strain, BacTiter-Glo ATP luminescence, 24 h; Potency, µM (series often up to 92.2 µM), most hits filed as inhibitors; hit rate 0.21% among 360,000; active = well fitted falling curve with a large enough effect; inconclusive = small, poorly fitted or top-dose-only effect; inactive = no such curve, though single readings can be large or run the other way; also: nearly all actives have a fitted effect of over 50% in size
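Fission yeast strain RE007, carrying one chromosomally integrated HIV-1 vpr copy, was seeded at OD 0.01 in PMG+AL medium with 23 nL pinned compound. After 24 h at 30 °C and 99% humidity, viability was read by BacTiter-Glo luminescence.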
Of the large screens only hits and unclear results are named; the others gave an inactive call; ! = repeats disagree. A selection: hits, their analogues and other compounds. The true share with any hit is near 7.2%. Unless noted, calls follow the shape of the dose curve; as a rule, active = well fitted curve in the direction sought with a large enough effect; inconclusive = small, poorly fitted or top-dose-only effect, or another doubt; inactive = no such curve, though single readings can be large; an effect the other way counts as inactive or inconclusive.

Cc1ccc(C)c(N2CCN(S(=O)(=O)c3cc(C(=O)Nc4ccccc4C(F)(F)F)ccc3F)CC2)c1	none (no result: MARV entry inh, HCV inh, RE007 growth inh)
CCN(CC)S(=O)(=O)c1ccc2c(c1)nc(CN(C)C(=O)Nc1ccc(F)cc1)n2C	none (no result: MARV entry inh, HCV inh, RE007 growth inh)
Oc1c(C(Nc2cccc(C(F)(F)F)c2)c2cccnc2)ccc2cccnc12 (configuration not stated)	Sm TGR inh 0.71µM, MARV entry inh inconclusive, Lassa entry inh inconclusive, HCV inh 11µM
CCc1nnc(NC(=O)C(CC)c2ccccc2)s1 (configuration not stated)	none
Cn1ncc2c(Nc3ccc(Cl)c(Cl)c3)ncnc21	HCV inh inconclusive (no result: MARV entry inh, Lassa entry inh)
COc1cc2sc(-c3ccc(S(C)(=O)=O)cc3)c(-c3ccc4c(c3)OCO4)c2cc1OC	HCV inh 2.82µM (no result: Sm TGR inh, MARV entry inh, Lassa entry inh)
CCOC(=O)COc1ccc(Br)cc1/C=C\c1[nH]c(=O)[nH]c(=O)c1[N+](=O)[O-]	FMDV inh 35.5µM, Sm TGR inh inconclusive
COc1cc(/C=N/NC(=O)C(Cc2c[nH]c3ccccc23)NC(=O)OCc2ccccc2)cc([N+](=O)[O-])c1O (configuration not stated)	Lassa entry inh 6.3µM
COCCNC(=O)C1(C)CCN(C(=O)c2cccc(C)c2C)C1 (configuration not stated)	none (no result: Sm TGR inh, MARV entry inh, Lassa entry inh, HCV inh)
Cc1cccc(N2CCN(S(=O)(=O)c3cc(Br)cc4c3N(C(=O)C3CC3)CC4)CC2C)c1 (configuration not stated)	none (no result: HCV inh, RE007 growth inh)
CN1CCCC(C)(C(=O)Nc2ccc3scnc3c2)C1 (configuration not stated)	none (no result: Sm TGR inh, MARV entry inh, Lassa entry inh, HCV inh)
COc1ccc(CCNC(=O)CSc2n[nH]c(-c3ccccc3Cl)n2)cc1OC	none (no result: MARV entry inh, HCV inh, RE007 growth inh)
CC1Oc2cc3oc4c(O)c5c(cc4c(=O)c3c(O)c2C1(C)C)C=CC(C)(C)O5 (configuration not stated)	HCV inh 5µM (no result: Sm TGR inh, MARV entry inh, Lassa entry inh)
COc1ccc2sc(-c3ccc(S(C)(=O)=O)cc3)c(-c3ccc4c(c3)OCCO4)c2c1	HCV inh inconclusive (no result: Sm TGR inh, MARV entry inh, Lassa entry inh)
COC(=O)Nc1ccc(S(=O)(=O)Nc2ccc(C)cc2)cc1	none (no result: FMDV inh, Lassa entry inh, HCV inh, RE007 growth inh)
Cc1ccccc1Nc1ncnc2c1cnn2-c1ccccc1	HCV inh 11µM (no result: MARV entry inh, Lassa entry inh)
CCOC(=O)c1ccccc1NC(=O)Cn1ncc2c([nH]c3ccccc32)c1=O	none (no result: MARV entry inh, HCV inh, RE007 growth inh)
CCC1CN(C(=O)NCc2ccccc2)c2cc(Cl)ccc2O1 (configuration not stated)	HCV inh 5.6µM (no result: MARV entry inh)
Cc1ccc2[nH]c(=O)c3cc(C(=O)N4CCN(c5ccccc5F)CC4)sc3c2c1	none (no result: HCV inh, RE007 growth inh)
O=C(CBr)Nc1c2c(nn1-c1ccccc1)CSC2	Sm TGR inh 35µM
O=[N+]([O-])c1cccc2nc3ccccc3c(NCCCn3ccnc3[N+](=O)[O-])c12	FMDV inh 14.1µM, MARV entry inh inconclusive, Lassa entry inh inconclusive, HCV inh inconclusive (no result: Sm TGR inh)
O=C(CCl)c1ccc2[nH]c(=O)oc2c1	FMDV inh inconclusive, Sm TGR inh 11µM (no result: MARV entry inh, Lassa entry inh)
Cn1nc(-c2ccccn2)nc2c(=O)n(C)c(=O)nc1-2	FMDV inh 1.3µM, Sm TGR inh inconclusive, HCV inh 2µM (no result: MARV entry inh, Lassa entry inh)
CCOC(=O)c1cnc2ccc(OCC)cc2c1NCc1ccccc1OC	FMDV inh 18µM, MARV entry inh inconclusive, Lassa entry inh 8.9µM, HCV inh 7.1µM
Cc1cc(/C=N/n2cnnc2)c(C)n1-c1ccc(OCc2ccc(Cl)cc2)cc1	FMDV inh inconclusive, MARV entry inh inconclusive, Lassa entry inh inconclusive, HCV inh 7.9µM
COc1cccc(CNC(=O)c2c(OC)cc(=O)n3c2CCN(C(=O)c2ccccc2Cl)CC3)c1	none (no result: Sm TGR inh, MARV entry inh, Lassa entry inh, HCV inh, RE007 growth inh)
Cc1ccccc1Nc1ncnc2c1c(-c1ccccc1)cn2-c1ccc(F)cc1	none (no result: MARV entry inh, HCV inh, RE007 growth inh)
COc1ccc(CCNC(=O)c2ccc3c(c2)N(Cc2ccc(Cl)cc2)C(=O)c2ccccc2S3)cc1OC	none (no result: MARV entry inh, HCV inh, RE007 growth inh)
O=C(OCc1cn([C@H]2C[C@H](c3ccccc3)N(C(=O)C3CCCCC3)C[C@H]2O)nn1)c1ccccc1	none (no result: FMDV inh, Sm TGR inh, MARV entry inh, HCV inh, RE007 growth inh)
Cc1ccc(S(=O)(=O)Nc2cc(C(C)C)c(O)cc2C)cc1	none
CN1[C@@H]2CC[C@H]1CC(OC(c1ccccc1)c1ccccc1)C2 (some centres not stated)	MARV entry inh 5µM (no result: Sm TGR inh, Lassa entry inh, HCV inh, RE007 growth inh)
Cc1cc([N+](=O)[O-])nn1CC(=O)Nc1ccc(F)cc1	HCV inh inconclusive
COc1ccc(NS(=O)(=O)c2ccc3c(c2)Cc2ccccc2-3)cn1	HCV inh 2.8µM (no result: FMDV inh)
Cc1ccc(-c2nnc(N)o2)cc1	none
CCOC(=O)C1=C(C)S/C(=C\N(C)C)C1=O	Lassa entry inh inconclusive
COc1ccc(NC(=O)CSC2=Nc3ccccc3C3=NC(CCC(=O)NCc4cccs4)C(=O)N23)cc1 (configuration not stated)	none (no result: MARV entry inh, HCV inh, RE007 growth inh)
COC(=O)N1C(=O)[C@@](c2ccccc2)(C2CCCC2)N1C(=O)OC	FMDV inh 20µM, Sm TGR inh inconclusive (no result: MARV entry inh, Lassa entry inh)
Cc1cc(NC(c2cccnc2)c2ccc3cccnc3c2O)no1 (configuration not stated)	FMDV inh inconclusive, MARV entry inh inconclusive, Lassa entry inh inconclusive, HCV inh 2.5µM
CCOC(=O)c1c(C)n(-c2ccccc2)c2ccc(O)cc12	FMDV inh inconclusive, HCV inh 10µM
C[C@@H]1CC[C@H]2C(=O)O[C@H](COc3ccc(C(C)(C)C)cc3)CN2[C@@H]1c1ccc(Br)cc1	MARV entry inh inconclusive (no result: FMDV inh, Sm TGR inh, HCV inh, RE007 growth inh)
COc1ccc(-c2sc3cc(OC)c(OC)cc3c2C#CC(C)(C)O)cc1	HCV inh 1.4µM (no result: MARV entry inh, Lassa entry inh)
COc1ccc(S(=O)(=O)Nc2cc(C)c(O)c(S(=O)(=O)c3ccccc3)c2)cc1	Sm TGR inh 56µM, MARV entry inh inconclusive
Cc1ncc2c(c1CNC(=O)c1ccc3c(c1)OCO3)CCN(C(=O)c1cn3ccccc3n1)C2	none (no result: Sm TGR inh, MARV entry inh, Lassa entry inh, HCV inh, RE007 growth inh)
COc1cc(=O)n2c(c1C(=O)N1CCc3ccccc3C1)CCN(Cc1ccc(CO)o1)CC2	none (no result: Sm TGR inh, MARV entry inh, Lassa entry inh, HCV inh, RE007 growth inh)
Cc1cc(C(=O)NNc2ccc(Cl)cc2)no1	MARV entry inh 4.5µM
Nc1ncc2c(n1)CC(c1ccco1)CC2=O (configuration not stated)	Sm TGR inh 50µM, MARV entry inh inconclusive
CCc1cc2c(NCC(=O)O)ncnc2s1	none
COc1ccc(C(=O)/C=C/c2cc(C(=O)O)cc3c2OCOC3)c(O)c1	FMDV inh inconclusive, Sm TGR inh inconclusive
Cc1ccc(CNC(=O)C2CCN(S(=O)(=O)c3cn(C)cn3)CC2)cc1	none (no result: MARV entry inh, HCV inh, RE007 growth inh)

Screens: PubChem, National Center for Advancing Translational Sciences (NCATS)
